We go through 35 molecules from PubChem BioAssay (NCATS).

SMILES strings stand for the structures. Records with an inconclusive call do not appear. Active and inactive are the calls of the source. Calls come from the whole dose curve; as a rule, active = well fitted cell-killing curve with a large enough effect; inconclusive = small, poorly fitted or top-dose-only effect; inactive = flat fitted curve, though single readings scatter.
Potency is the fitted concentration of half-maximal effect.

One assay in a line: qHTS of pediatric cancer cell lines to identify multiple opportunities for drug repurposing: Primary screen for TC32 cells (AID 1347089). For activity change, negative = cytotoxic: % is set by controls: 0 for no effect and ±100 for the full control effect. Note: nearly all actives have a fitted effect of over 60% in size. The note with it: TC32 Ewing sarcoma viability, CellTiter-Glo luminescence, 48 h; series mostly up to 45.8 µM; activity change, negative = cytotoxic: at the top concentration. The procedure, abridged: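 qHTS, TC32, 48 h drug treatment, CellTiter-Glo luminescence as a proxy for metabolically active cells; primary top concentration 46 µM (MIPE 11-pt, NPC 8-pt); confirmatory 11-pt.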
Take `N#Cc1c(O)c2c(-c3ccc(-c4ccccc4O)cc3)csc2[nH]c1=O`: the “activity change, negative = cytotoxic” value was 1.01% (inactive).
The same measure, in the same setting: to `OCc1ccc(-c2ccc(-c3ccc(CO)s3)o2)s1` belongs -9.18% (inactive).
For `CC(=O)SC[C@@H](C)C(=O)N1CCC[C@H]1C(=O)N[C@@H](Cc1ccccc1)C(=O)O`, the “activity change, negative = cytotoxic” value is 7.76% (inactive).
Regarding `O=C(Cc1ccc(-c2ccc(OCCN3CCOCC3)cc2)cn1)NCc1ccccc1`, the Potency was 117 nM (active).
As for `O=C(C=Cc1c(C(=O)O)[nH]c2cc(Cl)cc(Cl)c12)Nc1ccccc1`, the “activity change, negative = cytotoxic” value was 7.18% (inactive).
As to `C1=CCOCc2cc(ccc2OCCN2CCCC2)Nc2nccc(n2)-c2cccc(c2)OCC1`, the Potency is 14700 nM (active).
The same measure, in the same setting: to `COC(=O)c1ccc2c(C(=Nc3ccc(N(C)C(=O)CN4CCN(C)CC4)cc3)c3ccccc3)c(O)[nH]c2c1` belongs 10400 nM (active); to `COCCn1c2c([n+](Cc3cnccn3)c1C)C(=O)c1ccccc1C2=O`, 65.8 nM (active).
Same read-out and setting: to `Nc1ccn([C@@H]2O[C@H](CO)[C@H](O)C2(F)F)c(=O)n1` belongs 117 nM (active); to `COc1cccc2nc(-c3cccs3)nc(NN3C(=O)C=C(C)C3=O)c12`, 1860 nM (active).
Take `CNC(=O)c1cc(Oc2ccc(NC(=O)Nc3cc(C(C)(C)C)nn3-c3ccc4ncccc4c3)c(F)c2)ccn1`: the “activity change, negative = cytotoxic” value was -12.3% (inactive).
`O=C(O)CCCc1c[nH]c2ccccc12`: the “activity change, negative = cytotoxic” value is 4.98% (inactive).
Regarding `COc1cc2c(Oc3ccc(NC(=O)C4(C(=O)Nc5ccc(F)cc5)CC4)cc3F)ccnc2cc1OCCCN1CCOCC1`, the Potency was 5870 nM (active).
As for `CCc1cc2c(cc1N1CCC(N3CCOCC3)CC1)C(C)(C)c1[nH]c3cc(C#N)ccc3c1C2=O`, the “activity change, negative = cytotoxic” value is -14.9% (inactive).
Still for that read-out and setting: to `COc1ccc(CC2c3cc(OC)c(OC)cc3CC[N+]2(C)CCC(=O)OCCCCCOC(=O)CC[N+]2(C)CCc3cc(OC)c(OC)cc3C2Cc2ccc(OC)c(OC)c2)cc1OC` (stereo not given) belongs -1.18% [at 9.17 µM] (inactive).
As to `Cc1c(Cn2c(C)nc3c(C(=O)O)cc(N4CCOCC4)cc32)cccc1C(F)(F)F`, the “activity change, negative = cytotoxic” value was 3.54% (inactive).
For the molecule `CC1=C(CO)C(=O)O[C@@H]([C@@H](C)[C@H]2CC[C@H]3[C@@H]4C[C@H]5O[C@]56[C@@H](O)C=CC(=O)[C@]6(C)[C@@H]4CC[C@]23C)C1`, the Potency was 2340 nM (active).
Still for that read-out and setting: to `C=C1C(=CC=C2CCC[C@]3(C)[C@@H]([C@H](C)C=C[C@H](C)C(C)C)CC[C@@H]23)C[C@@H](O)C[C@@H]1O` belongs 11700 nM (active).
Regarding `C[C@]1(CO)CN(c2cc(C(=O)Nc3ccc4c(c3)-c3c(c(C(N)=O)nn3-c3ccc(F)cc3)CC4)c(Cl)cn2)C[C@@]1(C)CO`, the Potency was 18600 nM (active).
The same measure, in the same setting: the same measure for `NC(=O)Nc1cc(-c2cccc(F)c2)sc1C(=O)N[C@H]1CCCNC1`: 2340 nM (active).
Turning to `Cc1cc(Nc2cc(NC(=O)c3c(Cl)cccc3Cl)ccn2)nc(N)n1`, the Potency was 930 nM (active).
For `CC(C)(C)c1cc(C(C)(C)C)c(NC(=O)c2c[nH]c3ccccc3c2=O)cc1O`, the “activity change, negative = cytotoxic” value was 10.2% (inactive).
As to `CC=CC1=C(C(=O)O)N2C(=O)[C@H](NC(=O)[C@H](N)c3ccc(O)cc3)[C@@H]2SC1`, the “activity change, negative = cytotoxic” value was 11.2% (inactive).
Still for that read-out and setting: to `Clc1cccc(-n2nnnc2NCc2ccccc2Oc2ccccn2)c1Cl` belongs 11% (inactive).
Consider `C=CC(=O)Nc1cc2c(Nc3ccc(F)c(Cl)c3)ncnc2cc1C#CC(C)(C)N1CCN(C)CC1`, for which the Potency is 11700 nM (active).
For `CNC(=O)CN1CCC(Oc2cc3c(Nc4cccc(Cl)c4F)ncnc3cc2OC)CC1`, the Potency is 930 nM (active).
The same measure, in the same setting: the same measure for `CC1(C)OC2=C(C(=O)c3ccccc3C2=O)[C@H](NCc2ccccc2)[C@H]1O`: 18600 nM (active).
Turning to `CN1c2cc(O)c(N=NC(N)=O)cc2CC1S(=O)(=O)O` (stereo not given), the “activity change, negative = cytotoxic” value was 4.64% (inactive).
On to `CCCCCCCCCC(=O)N[C@@H](Cc1c[nH]c2ccccc12)C(=O)N[C@H](CC(N)=O)C(=O)N[C@@H](CC(=O)O)C(=O)N[C@@H]1C(=O)NCC(=O)N[C@@H](CCCN)C(=O)N[C@@H](CC(=O)O)C(=O)N[C@H](C)C(=O)N[C@@H](CC(=O)O)C(=O)NCC(=O)N[C@H](CO)C(=O)N[C@@H]([C@@H](C)CC(=O)O)C(=O)N[C@@H](CC(=O)c2ccccc2N)C(=O)O[C@@H]1C`, for which the “activity change, negative = cytotoxic” value was 15.5% (inactive).
For `CN1CC[C@@H](c2c(O)cc(O)c3c(=O)cc(-c4ccccc4Cl)oc23)[C@@H](O)C1`, the Potency is 466 nM (active).
On the same count and under the same terms, the same measure for `CC(C)c1ccc(Cn2ccc3c4c(N)nc(NC5CC5)nc4ccc32)cc1`: 4150 nM (active).
Turning to `O=C(O)Cn1nnc(-c2cc(N3CCC(Oc4cc(F)ccc4Br)CC3)no2)n1`, the “activity change, negative = cytotoxic” value was 11.8% (inactive).
As for `CN1CCN(c2ccc3nc(-c4c(N)c5c(F)cccc5[nH]c4=O)[nH]c3c2)CC1`, the Potency was 14700 nM (active).
In the case of `CC(=O)OCCN1C(=O)c2c(C)nc3ccc(S(=O)(=O)N4CCOCC4)cc3c2C1=O`, the “activity change, negative = cytotoxic” value is 14.8% (inactive).
Same read-out and setting: to `CCOc1ccccc1OCCNC(C)Cc1ccc(OC)c(S(N)(=O)=O)c1` (stereo not given) belongs 3.39% (inactive).

A further assay is described as follows: qHTS of pediatric cancer cell lines to identify multiple opportunities for drug repurposing: Primary screen for DAOY cells (AID 1347090).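 For activity change, negative = cytotoxic: plate controls were DMSO for no effect and bortezomib for full effect.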 Note: nearly all actives have a fitted effect of over 55% in size. The note with it: DAOY medulloblastoma viability, CellTiter-Glo luminescence, 48 h; series mostly up to 46 µM; activity change, negative = cytotoxic: at the top concentration. The procedure, abridged:
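Cell viability, CellTiter-Glo luminescence; 500-1,000 cells/well, 8- or 11-point titration, 48 h compound exposure at 37 degrees C, 5% CO2. Controls: DMSO neutral, bortezomib 2.3 µM final as positive.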
(In qHTS, concentration-response curves come from the screen itself.)
On to `N#Cc1c(O)c2c(-c3ccc(-c4ccccc4O)cc3)csc2[nH]c1=O`, for which the “activity change, negative = cytotoxic” value was -5.3% (inactive).
As to `OCc1ccc(-c2ccc(-c3ccc(CO)s3)o2)s1`, the Potency is 9350 nM (active).
As for `CC(=O)SC[C@@H](C)C(=O)N1CCC[C@H]1C(=O)N[C@@H](Cc1ccccc1)C(=O)O`, the “activity change, negative = cytotoxic” value was 5.38% (inactive).
On to `O=C(Cc1ccc(-c2ccc(OCCN3CCOCC3)cc2)cn1)NCc1ccccc1`, for which the Potency is 37.2 nM (active).
`O=C(C=Cc1c(C(=O)O)[nH]c2cc(Cl)cc(Cl)c12)Nc1ccccc1`: the “activity change, negative = cytotoxic” value was 0.0339% (inactive).
Turning to `C1=CCOCc2cc(ccc2OCCN2CCCC2)Nc2nccc(n2)-c2cccc(c2)OCC1`, the Potency was 14800 nM (active).
Still for that read-out and setting: the same measure for `COC(=O)c1ccc2c(C(=Nc3ccc(N(C)C(=O)CN4CCN(C)CC4)cc3)c3ccccc3)c(O)[nH]c2c1`: 590 nM (active).
Still for that read-out and setting: to `COCCn1c2c([n+](Cc3cnccn3)c1C)C(=O)c1ccccc1C2=O` belongs 11.8 nM (active); to `Nc1ccn([C@@H]2O[C@H](CO)[C@H](O)C2(F)F)c(=O)n1`, 1870 nM (active).
On the same count and under the same terms, the same measure for `COc1cccc2nc(-c3cccs3)nc(NN3C(=O)C=C(C)C3=O)c12`: 2350 nM (active).
As for `CNC(=O)c1cc(Oc2ccc(NC(=O)Nc3cc(C(C)(C)C)nn3-c3ccc4ncccc4c3)c(F)c2)ccn1`, the Potency was 18700 nM (active).
As to `O=C(O)CCCc1c[nH]c2ccccc12`, the “activity change, negative = cytotoxic” value is 1.13% (inactive).
Consider `COc1cc2c(Oc3ccc(NC(=O)C4(C(=O)Nc5ccc(F)cc5)CC4)cc3F)ccnc2cc1OCCCN1CCOCC1`, for which the Potency was 18700 nM (active).
On to `CCc1cc2c(cc1N1CCC(N3CCOCC3)CC1)C(C)(C)c1[nH]c3cc(C#N)ccc3c1C2=O`, for which the “activity change, negative = cytotoxic” value was -9.43% (inactive).
Same read-out and setting: to `COc1ccc(CC2c3cc(OC)c(OC)cc3CC[N+]2(C)CCC(=O)OCCCCCOC(=O)CC[N+]2(C)CCc3cc(OC)c(OC)cc3C2Cc2ccc(OC)c(OC)c2)cc1OC` (stereo not given) belongs -5.91% [at 9.22 µM] (inactive).
With `Cc1c(Cn2c(C)nc3c(C(=O)O)cc(N4CCOCC4)cc32)cccc1C(F)(F)F`, the Potency was 7430 nM (active).
The same measure, in the same setting: to `CC1=C(CO)C(=O)O[C@@H]([C@@H](C)[C@H]2CC[C@H]3[C@@H]4C[C@H]5O[C@]56[C@@H](O)C=CC(=O)[C@]6(C)[C@@H]4CC[C@]23C)C1` belongs 743 nM (active); to `C=C1C(=CC=C2CCC[C@]3(C)[C@@H]([C@H](C)C=C[C@H](C)C(C)C)CC[C@@H]23)C[C@@H](O)C[C@@H]1O`, 1870 nM (active); to `C[C@]1(CO)CN(c2cc(C(=O)Nc3ccc4c(c3)-c3c(c(C(N)=O)nn3-c3ccc(F)cc3)CC4)c(Cl)cn2)C[C@@]1(C)CO`, 11800 nM (active).
On the same count and under the same terms, to `NC(=O)Nc1cc(-c2cccc(F)c2)sc1C(=O)N[C@H]1CCCNC1` belongs 1870 nM (active); to `Cc1cc(Nc2cc(NC(=O)c3c(Cl)cccc3Cl)ccn2)nc(N)n1`, 1480 nM (active).
As for `CC(C)(C)c1cc(C(C)(C)C)c(NC(=O)c2c[nH]c3ccccc3c2=O)cc1O`, the “activity change, negative = cytotoxic” value was -2.56% (inactive).
Take `CC=CC1=C(C(=O)O)N2C(=O)[C@H](NC(=O)[C@H](N)c3ccc(O)cc3)[C@@H]2SC1`: the “activity change, negative = cytotoxic” value is 7.19% (inactive).
For the molecule `Clc1cccc(-n2nnnc2NCc2ccccc2Oc2ccccn2)c1Cl`, the “activity change, negative = cytotoxic” value was -13.3% (inactive).
For `C=CC(=O)Nc1cc2c(Nc3ccc(F)c(Cl)c3)ncnc2cc1C#CC(C)(C)N1CCN(C)CC1`, the Potency was 5900 nM (active).
Same read-out and setting: to `CNC(=O)CN1CCC(Oc2cc3c(Nc4cccc(Cl)c4F)ncnc3cc2OC)CC1` belongs 9.3 nM (active); to `CC1(C)OC2=C(C(=O)c3ccccc3C2=O)[C@H](NCc2ccccc2)[C@H]1O`, 5900 nM (active).
In the case of `CN1c2cc(O)c(N=NC(N)=O)cc2CC1S(=O)(=O)O` (stereo not given), the “activity change, negative = cytotoxic” value is -2.2% (inactive).
On the same count and under the same terms, to `CCCCCCCCCC(=O)N[C@@H](Cc1c[nH]c2ccccc12)C(=O)N[C@H](CC(N)=O)C(=O)N[C@@H](CC(=O)O)C(=O)N[C@@H]1C(=O)NCC(=O)N[C@@H](CCCN)C(=O)N[C@@H](CC(=O)O)C(=O)N[C@H](C)C(=O)N[C@@H](CC(=O)O)C(=O)NCC(=O)N[C@H](CO)C(=O)N[C@@H]([C@@H](C)CC(=O)O)C(=O)N[C@@H](CC(=O)c2ccccc2N)C(=O)O[C@@H]1C` belongs 6.28% (inactive).
In the case of `CN1CC[C@@H](c2c(O)cc(O)c3c(=O)cc(-c4ccccc4Cl)oc23)[C@@H](O)C1`, the Potency was 187 nM (active).
Same read-out and setting: to `CC(C)c1ccc(Cn2ccc3c4c(N)nc(NC5CC5)nc4ccc32)cc1` belongs 14800 nM (active).
With `O=C(O)Cn1nnc(-c2cc(N3CCC(Oc4cc(F)ccc4Br)CC3)no2)n1`, the “activity change, negative = cytotoxic” value is 0.822% (inactive).
As for `CN1CCN(c2ccc3nc(-c4c(N)c5c(F)cccc5[nH]c4=O)[nH]c3c2)CC1`, the “activity change, negative = cytotoxic” value is -20.4% (inactive).
With `CC(=O)OCCN1C(=O)c2c(C)nc3ccc(S(=O)(=O)N4CCOCC4)cc3c2C1=O`, the “activity change, negative = cytotoxic” value was 10.3% (inactive).
On the same count and under the same terms, to `CCOc1ccccc1OCCNC(C)Cc1ccc(OC)c(S(N)(=O)=O)c1` (stereo not given) belongs 0.0945% (inactive).
